# Experimental data reported in the supplement of paper PMC10338343.
# ± gives the standard deviation. The full ranking holds about 8,200 sequences; the median of “pre-steady-state target cleavage rate” is about 0.024, and the highest 2% start at about 1.3. The full list was thinned out, with the highest values kept by preference.
# System: MIWI (PIWIL1) piRISC loaded with L1MC piRNA (30 nt)
# Experiment: pre-steady-state target cleavage rate (min^-1); MIWI and MILI are mouse PIWI proteins and EfPiwi is from a freshwater sponge; tags in brackets are library labels; higher = faster piRNA-guided slicing of the target
# Settings: guide: L1MC piRNA 5'p-UAACUAAAUACUAUGCAAGCUGUAGGUCCU
# Procedure, shortened: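 In this Cleave-'n-Seq assay, uncleaved targets were sequenced and normalised to depth and to weakly complementary targets. They came from a transcribed, DNA-blocked target RNA library […] mixed with 1 nM active affinity-purified piRISC carrying one synthetic guide, with or without 500 nM GTSF1 partner protein, in HEPES–potassium acetate buffer at 33 °C for 0–8 or 0–960 min. After three trials were pooled and k3 was capped at 0.0001 min^-1, the pre-steady-state cleavage rate was obtained from a burst-and-steady-state fit.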
# [1] = auxiliary factor: 500 nM mouse GTSF1
# [2] = auxiliary factor: none (no GTSF1)
# 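Note: 1 nM active piRISC with 0.1 nM target library at 33 °C single turnover.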
Sequence,pre-steady-state target cleavage rate [1],pre-steady-state target cleavage rate [2]
UCCACGAUCAGCUUGCAUAGUAUUUAGUAA,1.09 ± 0.079,0.0387 ± 0.009
AGGGCCUACAGCUUGCAUAGUAUUUAGUUA,1.39 ± 0.061,0.106 ± 0.023
UCCUGGAACAGCUUGCAUAGUAUUUUAGUUA,0.875 ± 0.046,0.0159 ± 0.003
UCCUCCUAUCAGCUUGCAUAGUAUUUAGUUA,1.49 ± 0.072,0.0492 ± 0.011
UCCUGGAUGAGCUUGCUUAGAAUUUAGUUA,0.0359 ± 0.0063,0.00574 ± 0.0024
UGGACCUACAGCAUGCAUAGUAUUUAGUUA,1.38 ± 0.078,0.0549 ± 0.011
UCCUCCUACAGCUUGCAUUGUAUUUAGUUA,0.952 ± 0.034,0.0245 ± 0.0055
UCCUGGAACAGCUUGCUAUGUAUUUAGUAA,0.0313 ± 0.0087,0.00333 ± 0.002
UCCACCUGCAGCUUGCAUAGUAUUUAGUUA,1.15 ± 0.13,0.0541 ± 0.011
UCCACCUACAGCUUCCAUAGAAUUUAGUUA,0.0393 ± 0.015,
AGGACCUACAGCUUGCAUGAGUAUUUAGUUA,0.194 ± 0.068,
UGGAGGAACAGCUUGCAUAGUAUUUAGUUA,1.26 ± 0.049,0.0795 ± 0.015
UCCUCCAACAGCUUGCAUAGUAUUUAGUUA,1.37 ± 0.041,0.0735 ± 0.013
UCGACGAACAGCUUGCAUAGUAUUUAGUUA,1.38 ± 0.049,0.0836 ± 0.015
UCCUGGAUCAGCUUGCAUAGUAUUUUGAUA,0.17 ± 0.032,0.0123 ± 0.004
UCCUGCUUGAGCUUGCAUAGUAUUUAGUAA,0.491 ± 0.051,0.0206 ± 0.004
AGGACCAACAGCUUGCAUAGUAUUUAGUAA,0.974 ± 0.079,0.0722 ± 0.014
UCGACCGUACAGCUUGCAUAGUAUUUAGUUA,1.26 ± 0.046,0.0719 ± 0.013
AGGACCUCCAGCUUGCAUAGUAUUUAGUUA,1.22 ± 0.048,0.0926 ± 0.018
UGGUCCUACAGCUUGCUUAGUAUUUAGUUA,1.21 ± 0.035,0.0478 ± 0.0087
UGGACGUACAGCUUGCAUAGUAUUUUCAAA,0.213 ± 0.034,0.00471 ± 0.0022
UCCUGCUACAACUUGCAUAGUAUUUAGUUA,0.679 ± 0.044,0.0522 ± 0.0072
UCCACCUACUGCUUGCUUAGUAUUUAGUUA,0.816 ± 0.029,0.0276 ± 0.0058
UCGACCACAGCUUGCAUAGUAUUUAGUUA,1.22 ± 0.051,0.0643 ± 0.011
UCGAGGUACAGCUUGCAUAGUAUUUUCAAA,0.278 ± 0.038,0.00215 ± 0.0021
UCGACCUACAGCUUGCAUAGUAAUUAGUUA,1.08 ± 0.049,0.0469 ± 0.012

Sequence,pre-steady-state target cleavage rate [1],pre-steady-state target cleavage rate [2]
UCGACCUACAGCUUGCAUAGUAUUUAGAUA,0.564 ± 0.043,0.0299 ± 0.0074
UCGCCCUACAGCUUGCAUAGUAUUUAGUUA,1.32 ± 0.055,0.0692 ± 0.011
UCCUGGAUGUCGAUGCAUAGUAUUUAGUGA,0.0103 ± 0.0037,
UCCUGGUACAGCUAGCAUAGUAUUAAGUUA,0.378 ± 0.051,0.00772 ± 0.0027
AGGACCUACCGCUUGCAUAGUAUUUAGUUA,1.43 ± 0.082,0.0866 ± 0.017
UCCUGGAUGUGCUAGCAUAGAAUUUAGUUA,0.00695 ± 0.0028,
AGGACCUACAGCUUUGCAUAGUAUUUAGUUA,1.2 ± 0.066,0.0552 ± 0.012
UGGACCUACAGGAAGCAUAGUAUUUAGUUA,0.994 ± 0.094,0.00926 ± 0.0024
UCCUGGAACAGCUUGCAUAGUAUUUAGAUA,0.406 ± 0.042,0.0172 ± 0.0058
UGGACCUACGCUUGCAUAGUAUUUAGUUA,1.4 ± 0.081,0.046 ± 0.008
UCGACCUACAGCUUGCAUAGUAGUUUAGUUA,0.574 ± 0.031,0.0134 ± 0.0039
UCCACCUACAGCUUGCAUAGUAUUUGGUUA,0.555 ± 0.038,0.0358 ± 0.0079
AGGAGGUACAGCUUGCAUAGUAUUUAGAAA,0.324 ± 0.044,0.0123 ± 0.0037
UGGACCUACAGCUUGGAUAGUAUUUAGUAA,0.851 ± 0.062,0.0355 ± 0.006
UGGACCUACAGCUUGCAAUAGUAUUUAGUUA,0.0655 ± 0.011,
UCCUGCUACACCAUGCAUAGUAUUUAGUUA,0.783 ± 0.035,0.00793 ± 0.002
AGGACCUACAGCUUGCAUAGUAUUUAGUUUA,1.27 ± 0.067,0.11 ± 0.019
AGGACCAACAGCUUGCAUUGUAUUUAGUUA,0.923 ± 0.044,0.0356 ± 0.0086
UCCUCCUACAGCUUGGAUAGUAUUUAGUAA,0.707 ± 0.045,0.0186 ± 0.0033
UCCUGCAACAGCUUCCAUAGUAUUUAGUUA,0.0524 ± 0.015,
UCCACCUACAGCUUGCAUAGAAUUUAGAUA,0.247 ± 0.037,0.00935 ± 0.0029
UCCUGCUCAGCUUGCAUAGUAUUUAGUUA,1.09 ± 0.043,0.0636 ± 0.013
UCCUGGUACACCUUGCAUAGUAUAUAGUUA,0.555 ± 0.09,0.00685 ± 0.0027
UGGACCUACAGCUUGCUUACUAUUUAGUUA,0.493 ± 0.031,0.0127 ± 0.0038
UCCUACUACAGCUUGCAUAGUAUUUAGUUA,0.886 ± 0.036,0.057 ± 0.0085
UCCACCUACAGCUUGCAUAGUAAAUAGUUA,0.426 ± 0.039,0.00722 ± 0.0018

Sequence,pre-steady-state target cleavage rate [1],pre-steady-state target cleavage rate [2]
AGGACCUACAGCUUGCUAGUAUUUAGUUA,0.179 ± 0.041,0.00501 ± 0.0024
UCCUCCUACAGCUUGCAUUGUAUUUACUUA,0.388 ± 0.031,0.0162 ± 0.0032
ACGACCUACAGCUUGCAUAGUAUUUAGUAA,1.11 ± 0.042,0.0771 ± 0.016
UGGACCAACAGCUUGCAUAGUAUUUAGUAA,1.17 ± 0.06,0.0641 ± 0.015
UCGACCUACAGCUUACAUAGUAUUUAGUUA,1.59 ± 0.062,0.0382 ± 0.0069
AGGACCUACAGCUUAGCAUAGUAUUUAGUUA,1.37 ± 0.052,0.0387 ± 0.011
UCGACCUACAACUUGCAUAGUAUUUAGUUA,1.33 ± 0.041,0.0746 ± 0.015
AGGACCUAGAGCUUGCAUAGUUUUUAGUUA,0.343 ± 0.023,0.0238 ± 0.0061
UCCACCUACAGCUUGCAUAGUAUAUACAAA,0.413 ± 0.089,
UCCUGGUACAGCUUGCAAUGUAUUUAGAAA,0.0194 ± 0.0063,
AGGAGCCUACAGCUUGCAUAGUAUUUAGUUA,1.4 ± 0.072,0.0847 ± 0.013
UGGACCUACAGCUUGCAUAGUAUUAAGAUA,0.174 ± 0.028,0.00558 ± 0.0024
UCCACGUACAGCUUGGAUAGUAUUUAGUUA,1.14 ± 0.065,0.0509 ± 0.0081
AGGACCUAACAGCUUGCAUAGUAUUUAGUUA,1.1 ± 0.059,0.0788 ± 0.016
UCGGACCUACAGCUUGCAUAGUAUUUAGUUA,1.37 ± 0.097,0.0616 ± 0.01
UCCAGCUACAGCUUGCAUAGUAUUUAGUUA,0.682 ± 0.042,0.0438 ± 0.0056
UGGACGAUCAGCUUGCAUAGUAUUUAGUAA,0.953 ± 0.064,0.0656 ± 0.013
UCCUGCUACUCGUUGCAUAGUAUUUACAAA,0.0303 ± 0.0091,
AGGACCUACAGCUUGCUUAGUAUUUAGUUA,1.43 ± 0.071,0.066 ± 0.015
UCCACCUACAGCUUGGAUAGUAUUUUCAAA,0.0295 ± 0.012,
UGGGCCUACAGCUUGCAUAGUAUUUAGUUA,1.39 ± 0.08,0.0716 ± 0.013
UCCAGGAACAGCUUGCAUAGUAUUUAGUAA,0.57 ± 0.047,0.0391 ± 0.0081
UCGACGUACAGCUUGCAUAGUAUUUAGAAA,0.288 ± 0.026,0.0106 ± 0.0026
UCGACCAUGAGCUUGCAUAGUAUUUAGUAA,0.804 ± 0.049,0.0343 ± 0.0083
UCCUGGAUGUCGAUGCAUAGUAUUGAGUUA,0.02 ± 0.006,
AGGACCGACAGCUUGCAUAGUAUUUAGUUA,1.21 ± 0.058,0.0903 ± 0.017
